The nature of assay [1]: sensitizers of A549 cells to miR-34 induction, primary screen, imaging, A549 dox-inducible miR-34, nuclei and caspase counts (AID 1347080;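 active = compounds whose cell count with miR-34 switched on is under 0.7 times the count with it off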). Conditions: A549 miR-34 inducible, Hoechst nuclei count, 48 h.
Assay [2] can be described thus: survival rescue of mitochondrial mutant cells in low glucose, primary screen, MELAS cybrids, Rieske KO mouse fibroblasts, CellTiter-Glo (AID 1508586).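 Note: z relative to plate mean and SD of compound and empty wells.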 A general note: Cellular ATP, detected with luciferase, serves as a proxy for viable cell number.
Where [3] appears, read: stronger effect = lower value, cell number ratio, induced over uninduced.
The mark [4] stands for this setting: measured here: relative caspase fold change +Dox/-Dox.
Setting [5] is: measured here: total cells with miR-34 induction, stronger effect = lower value.
The mark [6] stands for this setting: measured here: total cells without miR-34 induction.
Setting [7] is: MELAS cybrid survival, CellTiter-Glo 48 h, stronger effect = higher value.
Where [8] appears, read: Rieske KO mouse fibroblast survival, CellTiter-Glo 72 h.

The source made the active and inactive calls.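 Rule for the calls, unless noted: active = mean z-score across replicates of 1.96 or higher in either the MELAS or the Rieske mutant cell line; inactive = the rest.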
Note: test concentration not given here.

On to `CC1C[C@H]2[C@@H]3CCC4=CC(=O)C=C[C@]4(C)[C@]3(Cl)C(O)C[C@]2(C)[C@]1(OC(=O)c1ccco1)C(=O)CCl` (stereo partly specified), for which the fold change is 0.916 (inactive) in assay [1] (setting [3]) and 0.877 in assay [1] (setting [4]). For the same compound, the cell count in assay [1] (setting [5]) came to 4380; in assay [1] (setting [6]), 4780. Besides, the z-score in assay [2] (setting [7]) is -0.46 (inactive); in assay [2] (setting [8]), -0.518.
Turning to `O=C1C(Cl)=C(N2CCOCC2)C(=O)N1c1ccc(Cl)c(Cl)c1`, the fold change was 0.939 (inactive) in assay [1] (setting [3]) and 0.753 in assay [1] (setting [4]). The figures for the cell count in assay [1] (setting [5]) and in assay [1] (setting [6]) were 7840 and 8360, respectively. The z-score was -0.367 (inactive) in assay [2] (setting [7]) and -0.893 in assay [2] (setting [8]).
For the compound `CC(=O)ON=C1C(=O)N(Cc2cc(Cl)ccc2Cl)c2ccc(Cl)cc21`, the fold change in assay [1] (setting [3]) was 0.848 (inactive); in assay [1] (setting [4]), 0.441. Moreover, the figures for the cell count in assay [1] (setting [5]) and in assay [1] (setting [6]) were 7100 and 8370, respectively. In addition, the z-score in assay [2] (setting [7]) is -0.0209 (inactive); in assay [2] (setting [8]), 1.12.
For the compound `C#C[C@]1(O)CC[C@H]2[C@@H]3CCC4=CC(=O)CC[C@@H]4[C@@H]3CC[C@@]21C`, the results for the fold change in assay [1] (setting [3]) and in assay [1] (setting [4]) were 0.857 (inactive) and 0.775, respectively. Also, the figures for the cell count in assay [1] (setting [5]) and in assay [1] (setting [6]) were 7940 and 9270, respectively. Further, the results for the z-score in assay [2] (setting [7]) and in assay [2] (setting [8]) were -0.24 (inactive) and -0.172, respectively.
Consider `C[C@]12CC[C@H]3c4ccc(O)cc4CC[C@H]3[C@@H]1CC(O)C2O` (stereo partly specified), for which the fold change in assay [1] (setting [3]) is 0.884 (inactive); in assay [1] (setting [4]) it was 0.677. Moreover, the cell count is 8910 in assay [1] (setting [5]) and 10100 in assay [1] (setting [6]). Moreover, the z-score in assay [2] (setting [7]) was -0.421 (inactive); in assay [2] (setting [8]), -0.251.
Turning to `Cc1ccc(S(=O)(=O)c2ccc([N+](=O)[O-])o2)cc1`, the fold change is 1.58 (inactive) in assay [1] (setting [3]) and 0.353 in assay [1] (setting [4]). Further, the cell count in assay [1] (setting [5]) is 1860; in assay [1] (setting [6]), 1180. The z-score is -1.09 (inactive) in assay [2] (setting [7]) and -6.94 in assay [2] (setting [8]).
With `CCc1c(Cl)c(O)c(Cl)c(O)c1C(=O)OC1C(C)OC(OCC2=CC=CCC(O)C(C)=CC(CC)C(O[C@@H]3OC(C)(C)C(OC(=O)C(C)C)C(O)C3O)C(C)=CC(C)=CC[C@H](C(C)O)OC2=O)C(OC)C1O` (stereo partly specified), the fold change is 0.841 (inactive) in assay [1] (setting [3]) and 0.698 in assay [1] (setting [4]). Moreover, the cell count in assay [1] (setting [5]) worked out at 6980; in assay [1] (setting [6]), 8290. Also, the z-score in assay [2] (setting [7]) was -0.301 (inactive); in assay [2] (setting [8]), -0.0909.
Regarding `O=C(c1ccc(F)cc1)N1CCCC(c2nc(-c3ccc(F)cc3)no2)C1` (stereo unspecified), the results for the fold change in assay [1] (setting [3]) and in assay [1] (setting [4]) were 0.877 (inactive) and 0.718, respectively. The cell count in assay [1] (setting [5]) was determined as 8270; in assay [1] (setting [6]) it was 9420. Also, the z-score in assay [2] (setting [7]) is -0.287 (inactive); in assay [2] (setting [8]), -0.496.
For `OCCOc1ccc(C(=C(CCCl)c2ccccc2)c2ccccc2)cc1`, the fold change in assay [1] (setting [3]) is 0.979 (inactive); in assay [1] (setting [4]), 0.793. Further, the results for the cell count in assay [1] (setting [5]) and in assay [1] (setting [6]) were 9190 and 9380, respectively. For the same compound, the z-score in assay [2] (setting [7]) is -0.333 (inactive); in assay [2] (setting [8]) it was -0.092.
As to `Cc1nc(N(C)C(=O)Cc2ccc(-c3ccccn3)cc2)sc1S(N)(=O)=O`, the fold change in assay [1] (setting [3]) was 0.911 (inactive); in assay [1] (setting [4]) it was 0.414. Besides, the values for the cell count in assay [1] (setting [5]) and in assay [1] (setting [6]) were 7530 and 8270, respectively. Also, the z-score was -0.339 (inactive) in assay [2] (setting [7]) and -0.561 in assay [2] (setting [8]).
As for `CC(C)(C)[N+]([O-])=Cc1ccc(S(=O)(=O)O)cc1S(=O)(=O)O`, the fold change in assay [1] (setting [3]) was 0.908 (inactive); in assay [1] (setting [4]) it was 1.03. The cell count in assay [1] (setting [5]) came to 9880; in assay [1] (setting [6]), 10900. Also, the z-score is -0.368 (inactive) in assay [2] (setting [7]) and 0.732 in assay [2] (setting [8]).
For `NC(=O)Nc1cc(-c2cccc(F)c2)sc1C(=O)NC1CCCNC1` (stereo unspecified), the fold change in assay [1] (setting [3]) is 1.01 (inactive); in assay [1] (setting [4]), 0.785. Further, the values for the cell count in assay [1] (setting [5]) and in assay [1] (setting [6]) were 866 and 858, respectively. The z-score was -0.543 (inactive) in assay [2] (setting [7]) and -2.7 in assay [2] (setting [8]).
Consider `O=C(O)CC1CC(c2ccccc2)=NO1` (stereo unspecified), for which the results for the fold change in assay [1] (setting [3]) and in assay [1] (setting [4]) were 0.969 (inactive) and 0.43, respectively. For the same compound, the cell count was determined as 8760 in assay [1] (setting [5]) and 9040 in assay [1] (setting [6]). Moreover, the z-score in assay [2] (setting [7]) is -0.328 (inactive); in assay [2] (setting [8]) it was 0.698.
With `Cn1c(=O)cc(N2CCCC(N)C2)n(Cc2cc(F)ccc2C#N)c1=O` (stereo unspecified), the figures for the fold change in assay [1] (setting [3]) and in assay [1] (setting [4]) were 0.894 (inactive) and 0.61, respectively. The cell count in assay [1] (setting [5]) was 8440; in assay [1] (setting [6]), 9440. Moreover, the z-score is -0.335 (inactive) in assay [2] (setting [7]) and 1.48 in assay [2] (setting [8]).
For the compound `CN1CCN(S(=O)(=O)c2ccc(-c3cnc(N)c(C(=O)Nc4cccnc4)n3)cc2)CC1`, the values for the fold change in assay [1] (setting [3]) and in assay [1] (setting [4]) were 0.893 (inactive) and 0.445, respectively. Besides, the cell count was determined as 2390 in assay [1] (setting [5]) and 2680 in assay [1] (setting [6]). Moreover, the results for the z-score in assay [2] (setting [7]) and in assay [2] (setting [8]) were 0.891 (inactive) and -1.29, respectively.
Regarding `CCC(C)(C)c1ccc(CC(C)CN2CC(C)OC(C)C2)cc1` (stereo unspecified), the fold change is 0.944 (inactive) in assay [1] (setting [3]) and 0.765 in assay [1] (setting [4]). The cell count in assay [1] (setting [5]) came to 8210; in assay [1] (setting [6]), 8700. In addition, the z-score in assay [2] (setting [7]) was -0.433 (inactive); in assay [2] (setting [8]) it was 0.477.

(Values after PubChem BioAssay.)
